# Bioassay records from PubChem BioAssay.
# Six1-Eya2 inh: qHTS Assay for Inhibitors of the Six1/Eya2 Interaction; AlphaScreen GST-Six1/His-Eya2 binding, biochemical; stronger effect = lower value; activity change, % (test concentration not listed); 360,000 tested, 0.56% active; in the data active means activity change below about -65%; inconclusive means mostly about -30% to -63%
#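 AlphaScreen luminescence read after one hour at 37 °C in darkness. Pin-transferred compounds met GST-Six1 and His-Eya2 protein (5X stock 250 nM/500 nM) plus glutathione donor and Ni-chelate acceptor beads (5X, 50 ug/mL).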
# TDP1 cell CPT: qHTS for Inhibitors of human tyrosyl-DNA phosphodiesterase 1 (TDP1): qHTS in cells in presence of CPT | Potency, µM (top dose mostly 46.2 µM), inactives show at the highest dose activity change, negative = growth inhibition, actives largely listed as inhibitors | chicken DT40 Tdp1-/-;hTDP1 cells + 20 nM CPT, ATP luminescence, 48 h | 420,000 tested, 12% active; further: potency means the concentration at half of the fitted maximal effect; nearly all actives have a fitted effect of over 55% in size
#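 Cell growth measured by CellTiter-Glo luminescence after a minimum 48 h, 37 C compound exposure with 20 nM CPT in Tdp1-knockout DT40 cells stably expressing hTDP1, seeded 400/well; qHTS titration format.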
# TDP1 block: qHTS Assay for Inhibitors of Tyrosyl-DNA Phosphodiesterase (TDP1); Potency, µM (top dose mostly 130 µM), without a hit: top-dose activity change, negative = inhibition, usual class: inhibitors; 350,000 tested, 0.28% active; Tyrosyl-DNA phosphodiesterase 1 (Homo sapiens), Q9NUW8; recombinant TDP1, AlphaScreen DNA substrate cleavage; AID 485290, 2010; further: potency means the concentration at half of the fitted maximal effect; nearly all actives have a fitted effect of over 40% in size
#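 Recombinant human Tdp1 (E. coli-expressed, 1 nM final) preincubated with compounds 15 min at room temperature, then 5'-biotin/3'-phosphotyrosine-FITC DNA substrate (15 nM final) added for 5 min. AlphaScreen beads (10 ug/ml final) added 10 min; cleavage lowers signal.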
# TDP1 cell noCPT: qHTS for Inhibitors of human tyrosyl-DNA phosphodiesterase 1 (TDP1): qHTS in cells in absence of CPT; DT40 Tdp1-/- hTDP1 cells, no CPT, ATP luminescence, 48 h; 420,000 tested, 15% active; Potency, µM (doses to about 46.2 µM), without a hit: at the top dose activity change, negative = growth inhibition, most hits filed as inhibitors; further: potency means the concentration at half of the fitted maximal effect; nearly all actives have a fitted effect of over 55% in size
#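 Camptothecin absent (DMSO only). Human TDP1-complemented DT40 knockout cells, 400 cells/well, 37 °C for minimum 48 hr; ATP measured via CellTiter-Glo, 30 min dark incubation, luminescence.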
# IL1B secr inh: qHTS for Inhibitors of Inflammasome Signaling: IL-1-beta AlphaLISA Primary Screen; THP-1 LPS/ATP IL-1B secretion, AlphaLISA, 16 h; stronger effect = lower value; activity change, % at 57.5 µM; 360,000 tested, 4.7% active; in the data active means activity change below about -50%; inconclusive means mostly about -30% to -49%
#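 THP-1 cells pretreated 1 hr with compounds (up to 57.5 uM final), then stimulated with LPS (250 ng/mL final) plus ATP (1.25 mM final); secreted IL-1B measured by AlphaLISA after 16 hr, decreased signal indicating inhibition.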
# CtBP-E1A blk: qHTS Assay for Inhibitors of the CtBP/E1A Interaction; 340,000 tested, 0.49% active; AlphaScreen GST-E1A/His-CtBP binding, 1536-well; stronger effect = lower value; activity change, % (no concentration beside the values); AID 651724, 2012; CtBP / adenovirus E1A interaction (AlphaScreen); in the data active means activity change below about -65%; inconclusive means mostly about -30% to -63%
#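 Protein mix (5X: 125 nM each GST-E1A, His-CtBP) was incubated with pinned compound 2 h at 37 deg C in dark, in 50 mM Tris pH 8.0 buffer with 300 mM NaCl. Glutathione donor and nickel acceptor beads followed; AlphaScreen signal read after 1 h.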
# * marks the source's active call; other numbers are inactive results; i = inactive; ? = inconclusive; · = no result given; [ ] = dose if it differs, or a comment. In the library only some 18% were active in any assay of this set; here they are far more common. Unless noted, the call rests on the fitted dose curve; in most records, active means well fitted curve in the direction sought with a large enough effect; inconclusive means small, poorly fitted or top-dose-only effect, or another doubt; inactive means no such curve, though single readings can be large; an effect the other way counts as inactive or inconclusive. On the % scale 0 is the no-effect control and ±100 the full control effect.
SMILES,Six1-Eya2 inh,TDP1 cell CPT,TDP1 block,TDP1 cell noCPT,IL1B secr inh,CtBP-E1A blk
O=C1[C@H]2[C@@H](c3ccccc3)N[C@]3(CCCN(Cc4ccc(F)cc4)C3=O)[C@H]2C(=O)N1Cc1ccccc1,-3,?,·,16µM*,-23,1
CCC(=O)N1CCc2cc(CNC(=O)C(CC)c3ccccc3)ccc21 (configuration not stated),·,-18%,7%,-21%,·,·
CC(=O)N1CCCc2cc(S(=O)(=O)N3CCC(C(=O)NCCC(C)C)CC3)ccc21,·,9%,-2%,-7%,·,·
COc1ccccc1CNC(=O)CC(C)C,1,23µM*,8%,?,7,4
COc1cc(C(=O)NC2CCN(C)CC2)ccc1Nc1ncc2c(n1)N(Cc1ccccc1)CCC(=O)N2C,6,3.7µM*,·,5.2µM*,55,-6
O=C(NCc1ccon1)c1ccc(OC2CCN(CCc3ccccc3)CC2)cc1,2,6%,6%,?,-3,-4
CCCCNC(=O)c1nc(C2CCN(S(=O)(=O)c3c(OC)cccc3OC)CC2)oc1-c1ccccc1,-11,12µM*,·,9.2µM*,-19,-8
O=C(Nc1ccc(C(O)c2ccccc2)cc1)[C@@H]1O[C@H](CO)[C@H](O)[C@H](O)[C@H]1O (some centres not stated),17,-3%,·,-8%,33,31
CN1C/C(=C/c2ccccc2[N+](=O)[O-])C(=O)/C(=C\c2ccccc2[N+](=O)[O-])C1,-8,0.52µM*,·,0.92µM*,-98*,0
Cc1cc(C)n(CC(=O)NNC(=O)c2cccc(C(F)(F)F)c2)n1,16,-14%,-3%,15%,2,2
Cc1ccc(C)c(N2CCN(C(=O)Cn3cnc4sc(C)c(S(=O)(=O)N5CCN(c6ncccn6)CC5)c4c3=O)CC2)c1,·,18µM*,12%,9.2µM*,·,·
CC(NC(=S)Nc1ccc(F)cc1)C(c1cccs1)N1CCOCC1 (configuration not stated),-3,?,·,?,-4,-20
CC(C)N(CC(=O)Nc1ccc(Cl)cc1C(F)(F)F)C(=O)CCl,-1,21µM*,3%,6.5µM*,-115*,2
Cc1ccc(-n2nc3c(=O)n(CCCC(=O)NCCc4ccccc4C)nc(C)c3c2C)cc1,2,?,1%,12µM*,?,0
CCOc1ccc(NC(=S)N2CCC(c3ccc(C)cc3)C2)cc1 (configuration not stated),-7,?,·,13µM*,-10,-10
CC(C)NC(=O)CN1CCN(C(=O)CCl)CC1,13,2%,0%,3%,-7,2
COc1cccc(C(=O)Cn2c(Br)nc3c2c(=O)n(C)c(=O)n3C)c1,0,?,1%,9.2µM*,28,-6
Cc1ccc(NC(=O)CCn2cnc3ccccc3c2=O)cc1,2,-16%,-1%,-3%,-17,0
CC(=O)NC(Cc1ccc(C(C)C)cc1)C(=O)NC1CCN(C(=O)c2cccc(C)c2)CC1 (configuration not stated),7,?,5%,?,13,0
Cc1ccccc1C(=O)Oc1c(Sc2ccccc2)c(C)nn1C(C)(C)C,·,?,-6%,15µM*,·,·
COc1cccc(NC(=O)CCNS(=O)(=O)c2cccc3nsnc23)c1,-15,8%,0%,-10%,21,1
Cc1ccc2[nH]c(C(=O)N/N=C/c3ccc([N+](=O)[O-])cc3)c(C)c2c1,-9,3.7µM*,·,4.1µM*,-10,·
COc1ccc(-c2cc(C(F)F)n3ncc(C(=O)NCCCN4CCCC4=O)c3n2)cc1,2,?,-3%,16µM*,-25,-1
Cc1ccc(Nc2sc(C(=O)c3ccccc3)c(N)c2C(=O)NC(C)C)cc1,·,?,2%,?,·,·
Cc1nnc(NC(=O)c2nc(SC(C)C)ncc2Cl)s1,·,-19%,-2%,-8%,·,·
SMILES,Six1-Eya2 inh,TDP1 cell CPT,TDP1 block,TDP1 cell noCPT,IL1B secr inh,CtBP-E1A blk
COc1ccc(CCC(C)N2CCC(Oc3ccc(C(=O)N4CCCC4)cc3)CC2)cc1 (configuration not stated),21,26µM*,5%,?,-16,2
CC(O)(c1cccc(F)c1)c1nc(-c2ccc(Cl)cc2)cs1 (configuration not stated),7,?,·,?,31,9
CN(CCCCCCCCCCN(C)C(=O)Oc1cccc([N+](C)(C)C)c1)C(=O)Oc1cccc([N+](C)(C)C)c1,-4,2.3µM*,·,0.82µM*,2,-4
COc1ccc(CNc2oc(COc3ccccc3)nc2C#N)cc1,15,?,8%,?,-9,19
S=C(NCc1ccco1)N1CCN(c2ccc(Cl)cc2)CC1,-18,-4%,5%,23µM*,-7,-4
O=C(c1cc(Sc2cccc(Cl)c2)nc2ccccc12)N1CCN(c2ccccn2)CC1,-25,15µM*,-1%,?,-13,-29
O=C(c1ccccc1)N(Cc1ccccc1)Cc1ccccc1,11,?,·,?,-6,8
CC1Cc2ccccc2N1S(=O)(=O)c1cccc(C(=O)c2nccn2C)c1 (configuration not stated),-6,-18%,5%,-29%,13,15
Cc1nc(N2N=C3/C(=C/c4ccc(F)cc4)CCCC3C2c2ccc(F)cc2)sc1C(=O)N(C)C (configuration not stated),27,?,8%,29µM*,-2,40
O=C(Nc1ccc(S(=O)(=O)N2CCc3ccccc32)cc1)C(F)(F)F,3,7%,1%,?,-8,8
COc1ccc(OC)c(NC(=O)C23CCC(C)(C(=O)C2)C3(C)C)c1 (configuration not stated),-7,5%,8%,0%,-5,2
COc1ccc(NC(=O)C2CCCN(S(=O)(=O)c3ccccc3)C2)c(OC)c1 (configuration not stated),1,?,4%[56.1 µM],?,2,-1
COc1ccccc1N(CC(=O)Nc1ccc(Br)cc1F)S(=O)(=O)c1cccs1,1,?,-10%,?,-54*,1
Oc1ccc(-c2csc(Nc3ncccn3)n2)c(O)c1,-7,-14%,-3%,-14%,-21,-1
CCc1ccc(CNC(=O)CSc2cc(=O)n(C)c3ccc(Cl)cc23)cc1,·,23µM*,6%,23µM*,·,·
